Screens (PubChem BioAssay)
IL-1B inflam inh – qHTS for Inhibitors of Inflammasome Signaling: IL-1-beta AlphaLISA Primary Screen; 360,000 compounds, 4.7% hits; activity change, % at 57.5 µM; THP-1 LPS/ATP IL-1B secretion, AlphaLISA, 16 h; stronger effect = lower value; in the data active = activity change below about -50%; inconclusive = mostly about -30% to -49%
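Secreted IL-1B measured by AlphaLISA bead assay after 16 h compound exposure of THP-1 cells; compounds (final up to 57.5 uM) added 1 h before LPS (250 ng/mL) and ATP (1.25 mM) stimulation; lower signal means less secretion.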
TDP1 cell noCPT – qHTS for Inhibitors of human tyrosyl-DNA phosphodiesterase 1 (TDP1): qHTS in cells in absence of CPT; DT40 Tdp1-/- hTDP1 cells, no CPT, ATP luminescence, 48 h; 420,000 compounds, 15% hits; Potency, µM (highest dose often 46.2 µM), hits mostly inhibitors; also: nearly all actives have a fitted effect of over 55% in size
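No-CPT arm: Tdp1-/-;hTDP1 DT40 cells (400/well) plus compounds, incubated ≥48 hr at 37 °C. Readout CellTiter-Glo luminescence.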
HT1080 IDH1KD tx – qHTS for induction of synthetic lethality in tumor cells producing 2HG: qHTS for the HT-1080-IDH1KD cell line; Potency, µM (highest dose often 46.1 µM), hits mostly cytotoxic; 360,000 compounds, 2% hits; HT-1080 IDH1 knockdown viability, ATP luminescence, 48 h
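Cytotoxicity counter-line: IDH1KD HT-1080, 48 h, CellTiter-Glo. Curves classed by r2, magnitude and activity.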
DT40 TDP1 CPT – qHTS for Inhibitors of human tyrosyl-DNA phosphodiesterase 1 (TDP1): qHTS in cells in presence of CPT. AID 686979, 2013. 420,000 compounds, 12% hits. Potency, µM (top dose mostly 46.2 µM), most hits filed as inhibitors. chicken DT40 Tdp1-/-;hTDP1 cells + 20 nM CPT, ATP luminescence, 48 h; also: nearly all actives have a fitted effect of over 55% in size
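Cell growth measured by CellTiter-Glo luminescence after a minimum 48 h, 37 C compound exposure with 20 nM CPT in Tdp1-knockout DT40 cells stably expressing hTDP1, seeded 400/well; qHTS titration format.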
HT1080NT lethal – qHTS for induction of synthetic lethality in tumor cells producing 2HG: qHTS for the HT-1080-NT fibrosarcoma cell line; HT-1080-NT fibrosarcoma viability, CellTiter-Glo ATP luminescence, 48 h; 360,000 compounds, 1.6% hits; Potency, µM (series often up to 46.1 µM), most hits filed as cytotoxic;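 also: NT is the 2HG producing partner of a matched IDH1 knockdown line; nearly all actives have a fitted effect of over 55% in size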
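750 cells/well, RPMI + 5% FBS; 2 h settle, compound pin-transfer, 48 h at 37 degrees C. CellTiter-Glo 10 min RT, luminescence. Normalized to DMSO and media-only wells.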
Hits are given with their value; n = inactive; u = inconclusive; x = no result given. The list is not random: actives were taken first. Their share in the collection is about 19%. Unless noted, calls follow the shape of the dose curve; as a rule, active = well fitted curve in the direction sought with a large enough effect; inconclusive = small, poorly fitted or top-dose-only effect, or another doubt; inactive = no such curve, though single readings can be large; an effect the other way counts as inactive or inconclusive.

SMILES	IL-1B inflam inh	TDP1 cell noCPT	HT1080 IDH1KD tx	DT40 TDP1 CPT	HT1080NT lethal
O=[N+]([O-])c1ccc(N/N=C\c2cccn2-c2ccccc2)nc1	n	u	u	12µM	u
CC(C)(C)c1ccc(C2Sc3ccccc3NC3=C2C(=O)c2ccccc23)cc1 (configuration not stated)	x	u	x	16µM	x
Cc1cc(C)cc(N(C(=O)c2cc3ccccc3oc2=O)C2C=CS(=O)(=O)C2)c1 (configuration not stated)	-67	u	n	u	n
Cc1cn(-c2cc(NC(=O)c3ccc(C)c(NC(=O)c4cccc(-c5cn[nH]c(=O)c5)c4)c3)cc(C(F)(F)F)c2)cn1	-94	u	n	u	n
COC(=O)C1=C(C)N2C(=O)CSC2=NC1c1ccc2c(c1)OCO2 (configuration not stated)	n	n	n	n	n
C=C1NN(Cc2ccccc2)C(=O)N1c1ccc(OC)cc1	x	n	x	n	x
COCCNc1nnc(SCC(=O)NNC(=O)c2ccc([N+](=O)[O-])cc2)s1	n	n	n	n	n
Cc1ccccc1NC(=O)N1CCCC(c2nc(-c3ccc(F)cc3)no2)C1 (configuration not stated)	n	n	n	u	n
O=C(CC1CC2CCC1C2)N1CCN(S(=O)(=O)c2ccc(C(F)(F)F)cc2)CC1 (configuration not stated)	n	u	n	n	n
O=C(/C=C/c1c(F)cccc1Cl)Nc1ccncc1	n	u	n	u	n
CCN(CC)C(=O)CSc1nc(O)cc(=O)n1-c1ccccc1OC	n	n	n	n	n
CCOc1ccc(NC(=O)Nc2c(C)n(C)n(-c3ccccc3)c2=O)cc1	n	n	n	n	n
COc1cc(OC)nc(C(NC(=O)C2CCN(Cc3ccc(Oc4ccccc4)cc3)CC2)c2ccc(F)cc2)n1 (configuration not stated)	n	u	n	25.9µM	n
COc1cc2oc(=O)cc(-c3ccc(-c4ccc(CO)cc4)cc3)c2c(OC)c1OC	n	18.4µM	n	20.6µM	n
O=C(Nc1ncccc1O)C1CCN(S(=O)(=O)c2ccc3ccccc3c2)CC1	n	n	n	n	n
COc1ccc(OC)c(NC(=O)CSc2nc(=O)n(Cc3ccccn3)c3c2CCC3)c1	n	n	n	n	n
CCOc1ccc(C2CC(=O)c3c([nH]c(C(=O)OC4CCC(C)CC4)c3C)C2)cc1 (configuration not stated)	x	n	x	n	x
O=C(CSc1nnc(CCCN2C(=O)c3cccc4cccc(c34)C2=O)n1-c1ccccc1)N1CCN(CCO)CC1	u	u	n	u	n
CCn1c(SCC(=O)Nc2cccc(S(=O)(=O)N(C)c3ccccc3)c2)nnc1C1CC1	n	u	n	u	n
CC(C)Cc1ccc(-c2cc3nc(NCCCn4ccnc4)ccn3n2)cc1	n	u	u	u	16µM
Cc1ccc(-c2ccc(=O)n(CC(=O)Nc3ccc(C)cc3Cl)n2)cc1	x	n	x	n	x
Cc1cccc(OC(C)C(=O)N2CCC(c3nc4ccccc4o3)CC2)c1C (configuration not stated)	x	23µM	x	u	x
CCC(Oc1ccccc1F)C(=O)Nc1c(C(=O)c2ccccc2)oc2ccccc12 (configuration not stated)	x	u	x	n	x
CCCN(CCC)Cc1cc2ccccc2c2c1COC2	n	u	n	u	n
Cc1cc(C)c(NC(=O)c2cccc3c2C(=O)N(C2CCCCC2)C3)c(C)c1	n	16.4µM	n	u	n
SMILES	IL-1B inflam inh	TDP1 cell noCPT	HT1080 IDH1KD tx	DT40 TDP1 CPT	HT1080NT lethal
C=CCOC(=O)C1=C[C@H](c2coc3ccccc3c2=O)C[C@H](OCCCCO)O1	n	n	n	n	n
O=C(c1ccc(Cl)cc1)n1nc(-c2ccccc2)nc1NCc1ccco1	x	n	x	n	x
COc1ccc(-c2csc3ncnc(N4CCN(S(=O)(=O)c5ccc(Cl)s5)CC4)c23)cc1	n	29µM	n	u	n
Cc1nc(-n2[nH]c3c(c2=O)CCCC3)[nH]c(=O)c1Cc1ccccc1	-106	3.3µM	u	2.9µM	u
CCOC(=O)C1=C(C)NC(SC)=NC1c1ccc(OC)cc1 (configuration not stated)	-50.4	n	n	n	n
CCc1ccccc1NC(=O)CSc1nc2n[nH]c(C)c2c(=N)n1-c1ccc(OC)cc1	u	8.2µM	n	9.2µM	n
O=C(C=Cc1cccnc1)c1ccccc1	-105.8	5.8µM	18.4µM	5.8µM	u
CC(C)CC(O)(c1ccccc1)C(CN1CCOCC1)c1ccccc1 (configuration not stated)	n	21µM	u	u	u
CCOc1ccc(NC(=O)C2CCN(S(=O)(=O)c3cccs3)CC2)cc1	-58	u	n	n	n
CCc1cccc(C)c1NC(=O)CN1C(=O)c2c(c3ccccc3n2C)C1c1ccc(OC)cc1 (configuration not stated)	x	29µM	x	u	x
CCOC(=O)N1CCN(C(C(=O)NC2CCCC2)C(C)C)CC1 (configuration not stated)	n	n	n	n	n
COc1cc(NC(=O)c2ccc(-c3ccnn3C)c3ccoc23)cc(OC)c1OC	n	21µM	n	u	n
O=C(CSc1nc2ccccc2c(=O)n1-c1ccccc1)N1CCCc2ccccc21	n	u	n	n	n
CCCCCc1ccc(OCCCC[n+]2ccc(C)cc2)c(CCCCC)c1	-100	0.46µM	6.5µM	1µM	6.5µM
COc1ccccc1NS(=O)(=O)c1cc(NC(=O)c2ccc(=O)[nH]c2)ccc1N1CCOCC1	n	16µM	n	u	n
COCCNC(=O)c1c(C)oc2nc(C)nc(N3CCOCC3)c12	x	n	x	n	x
COc1cc(CNC[C@H]2O[C@@H](n3ccc(N)nc3=O)[C@H](O)[C@@H]2O)ccc1OCc1cccc(Cl)c1	n	n	n	n	n
CC1Sc2ccc(S(=O)(=O)N3CCN(c4cccc(Cl)c4)CC3)cc2NC1=O (configuration not stated)	n	u	u	n	u
COc1cccc(CN2CCN(C3CCN(c4ccccc4F)CC3)CC2CCO)c1 (configuration not stated)	n	u	n	u	n
O=C(NCCc1csc(-c2cccnc2)n1)c1ccc(Cl)cc1	n	u	n	n	n
COc1cccc(C(=O)NC2CC3CCCC(C2)N3S(=O)(=O)c2ccccc2)c1 (configuration not stated)	n	12µM	n	13µM	n
CC(Oc1ccc(Cl)cc1Cl)C(=O)Nc1ccncc1 (configuration not stated)	n	9.2µM	u	21µM	u
